Test results published in PubChem BioAssay (Tox21).
Inconclusive results are not listed. Some compounds were tested as several samples or in several runs, with calls that do not always agree. Active and inactive are the calls of the source. Unless noted, the call rests on the fitted dose curve; in most records, active means well fitted curve in the direction sought with a large enough effect in the repeat runs; inconclusive means weak or mixed curves; inactive means no such curve, though single readings can be large; an effect the other way counts as inactive or inconclusive.

Assays:
[1] = qHTS assay to identify small molecule agonists of the peroxisome proliferator-activated receptor delta (PPARd) signaling pathway - cell viability counter screen (AID 743211); further: nearly all actives have a fitted effect of over 55% in size
Outline: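 In the same wells used for beta-lactamase reporter measurement, cytotoxicity is scored by CellTiter-Glo. HEK293H PPARd-bla cells receive compound for 17 h at 37C following a 5 h settling period.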

[2] = qHTS assay to identify small molecule antagonists of the peroxisome proliferator-activated receptor delta (PPARd) signaling pathway - cell viability counter screen (AID 743213); further: nearly all actives have a fitted effect of over 50% in size
Outline: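 Luminescence from CellTiter-Glo, added after the bla read and incubated 30 min at room temperature, gives viability of HEK293H PPARd-bla cells exposed to compounds for 17 h at 37 C with 300 nM L165041.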

[3] = target: Peroxisome proliferator-activated receptor delta (Homo sapiens) (UniProt Q03181); test: qHTS assay to identify small molecule antagonists of the peroxisome proliferator-activated receptor delta (PPARd) signaling pathway (AID 743215; active means well fitted inhibition curve with a large enough effect in the signal ratio in the repeat runs, not every such curve was filed as active; the % refers to the signal ratio;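 further: cells stimulated with agonist L165041 at 300 nM final during compound exposure; series mostly up to about 62 µM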)
Sequence of Peroxisome proliferator-activated receptor delta (Homo sapiens) (Q03181 whole entry, looked up): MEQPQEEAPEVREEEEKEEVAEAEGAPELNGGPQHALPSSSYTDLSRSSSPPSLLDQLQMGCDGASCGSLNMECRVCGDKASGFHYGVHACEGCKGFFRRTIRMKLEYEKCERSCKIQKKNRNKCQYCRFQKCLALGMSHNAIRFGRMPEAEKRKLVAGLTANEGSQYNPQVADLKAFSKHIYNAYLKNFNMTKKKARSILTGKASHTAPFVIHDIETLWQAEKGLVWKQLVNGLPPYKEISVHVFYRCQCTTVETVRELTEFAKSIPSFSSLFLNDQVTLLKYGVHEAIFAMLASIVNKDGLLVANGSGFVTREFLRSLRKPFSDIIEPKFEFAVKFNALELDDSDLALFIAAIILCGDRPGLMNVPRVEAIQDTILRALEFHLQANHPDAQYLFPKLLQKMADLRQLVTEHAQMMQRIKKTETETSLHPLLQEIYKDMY
Outline: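 With L165041 present at 300 nM final, compounds were incubated 17 h at 37 C on PPARd UAS-bla HEK293H cells. A FRET-based beta-lactamase substrate was then applied for 2 h at room temperature and fluorescence intensity recorded.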

[4] = target: Bile acid receptor (Homo sapiens) (UniProt Q96RI1); test: qHTS assay to identify small molecule antagonists of the farnesoid-X-receptor (FXR) signaling pathway (AID 743217; active means well fitted inhibition curve with a large enough effect in the signal ratio in the repeat runs, not every such curve was filed as active; the % refers to the signal ratio)
Sequence of Bile acid receptor (Homo sapiens) (Q96RI1 whole entry, looked up): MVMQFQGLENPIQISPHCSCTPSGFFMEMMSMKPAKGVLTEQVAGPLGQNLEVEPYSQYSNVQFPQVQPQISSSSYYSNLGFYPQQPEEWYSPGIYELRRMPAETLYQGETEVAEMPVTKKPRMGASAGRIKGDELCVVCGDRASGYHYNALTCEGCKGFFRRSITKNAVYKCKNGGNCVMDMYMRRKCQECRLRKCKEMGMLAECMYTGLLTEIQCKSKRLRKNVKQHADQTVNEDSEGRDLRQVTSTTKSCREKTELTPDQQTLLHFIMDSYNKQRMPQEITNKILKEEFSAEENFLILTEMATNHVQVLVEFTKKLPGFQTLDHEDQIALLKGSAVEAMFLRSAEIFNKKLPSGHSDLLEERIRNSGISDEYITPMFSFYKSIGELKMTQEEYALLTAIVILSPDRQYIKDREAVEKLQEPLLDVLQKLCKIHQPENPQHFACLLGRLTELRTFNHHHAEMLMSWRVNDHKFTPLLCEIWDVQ
Outline: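 In this cell-based antagonist screen, inhibition of CDCA-driven (50 uM final) UAS-beta-lactamase expression in HEK 293T cells was measured by FRET fluorescence following 16 h compound exposure at 37 °C.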

[5] = target: Bile acid receptor (Homo sapiens) (UniProt Q96RI1); test: qHTS assay to identify small molecule agonists of the farnesoid-X-receptor (FXR) signaling pathway (AID 743220; active means well fitted activation curve with a large enough effect in the signal ratio in the repeat runs, not every such curve was filed as active; the % refers to the signal ratio)
Outline: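 Beta-lactamase reporter under UAS control in GeneBLAzer FXR HEK 293T cells (5000/well) measured with LiveBLAzer FRET substrate after 2 h at room temperature. Compound exposure lasted 16 h at 37C.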

[6] = qHTS assay to identify small molecule antagonists of the farnesoid-X-receptor (FXR) signaling pathway - cell viability counter screen (AID 743221; active means well fitted cell-killing curve with a large enough effect in the repeat runs, not every such curve was filed as active; further: nearly all actives have a fitted effect of over 50% in size)
Outline: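 Here viability was scored by luminescence after CellTiter-Glo addition to wells already read for beta-lactamase. Prior treatment: compound plus CDCA (50 uM final), 16 h, 37 C, HEK 293T FXR-bla cells.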

[7] = target: Vitamin D3 receptor (Homo sapiens) (UniProt P11473); test: qHTS assay to identify small molecule agonists of the vitamin D receptor (VDR) signaling pathway (AID 743222; calls by dose curve)
Sequence of Vitamin D3 receptor (Homo sapiens) (P11473 whole entry, looked up): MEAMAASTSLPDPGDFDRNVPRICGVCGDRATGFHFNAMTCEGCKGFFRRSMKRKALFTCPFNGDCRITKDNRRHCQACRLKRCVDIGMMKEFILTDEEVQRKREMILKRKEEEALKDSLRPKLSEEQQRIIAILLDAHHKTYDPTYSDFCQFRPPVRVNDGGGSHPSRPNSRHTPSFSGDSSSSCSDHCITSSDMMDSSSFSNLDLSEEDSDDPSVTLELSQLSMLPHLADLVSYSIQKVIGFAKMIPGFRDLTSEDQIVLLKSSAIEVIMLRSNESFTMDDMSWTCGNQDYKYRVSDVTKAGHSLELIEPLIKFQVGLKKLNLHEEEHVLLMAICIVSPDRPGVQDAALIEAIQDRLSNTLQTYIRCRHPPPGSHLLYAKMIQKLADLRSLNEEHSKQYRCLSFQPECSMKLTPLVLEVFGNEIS
Outline: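 VDR-bla cells were seeded, left 4 h, treated with compounds in DMSO for 16 h, incubated 2 h at RT with B/G FRET substrate, and read for fluorescence.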

[8] = target: Vitamin D3 receptor (Homo sapiens) (UniProt P11473); test: qHTS assay to identify small molecule antagonists of the vitamin D receptor (VDR) signaling pathway (AID 743223; active means well fitted inhibition curve with a large enough effect in the signal ratio in the repeat runs, not every such curve was filed as active; the % refers to the signal ratio)
Outline: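 Inhibition of agonist-driven VDR signalling is scored in VDR-bla cells: 3 nM final 1alpha,25-dihydroxyvitamin D3 plus compound, 16 h at 37C, then beta-lactamase detection by FRET substrate fluorescence after 2 h.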

[9] = qHTS assay to identify small molecule agonists of the vitamin D receptor (VDR) signaling pathway - cell viability counter screen (AID 743224); further: nearly all actives have a fitted effect of over 50% in size; further: potency means the concentration at half of the fitted maximal effect
Outline: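 Here cell health was gauged by luminescent ATP detection (CellTiter-Glo, 30 min RT) in VDR-bla cells that had been incubated with test compounds for 16 h at 37C and 5% CO2.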

[10] = qHTS assay to identify small molecule antagonists of the vitamin D receptor (VDR) signaling pathway - cell viability counter screen (AID 743225); further: nearly all actives have a fitted effect of over 50% in size
Outline: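 Compounds were pinned onto VDR-bla HEK 293T cells together with 1-alpha,25-dihydroxyvitamin D3 at 3 nM final. After 16 h at 37C and 5% CO2 plus the reporter readout, cell viability was measured by CellTiter-Glo luminescence (30 min, room temperature).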

[11] = qHTS assay to identify small molecule agonists of the NFkB signaling pathway (AID 1159509; active means well fitted curve in the direction sought with a large enough effect in the signal ratio in the repeat runs, not every such curve was filed as active; the % refers to the signal ratio; further: series mostly up to about 61 µM)
Outline: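 NFkB-bla ME-180 cells with a beta-lactamase reporter under an NF-kB response element were plated overnight, treated with compounds in DMSO for 5 hr at 37 C, then loaded with FRET substrate for 1.5 hr at room temperature.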

[12] = qHTS assay to identify small molecule agonists of the NFkB signaling pathway - cell viability counter screen (AID 1159515; calls by dose curve; further: series mostly up to about 61 µM; nearly all actives have a fitted effect of over 55% in size)
Outline: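 5 hr compound treatment of NFkB-bla ME-180 cells (2,000/well, seeded overnight beforehand), followed by reporter substrate for 1.5 hr. CellTiter-Glo added afterward; luminescence after 30 min RT.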

[13] = qHTS assay to identify small molecule agonists of the endoplasmic reticulum stress response signaling pathway (AID 1159516; active means well fitted activation curve with a large enough effect in the signal ratio in the repeat runs, not every such curve was filed as active; the % refers to the signal ratio)
Outline: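 Reporter HeLa cells (ESRE-beta-lactamase) underwent 5 hr compound incubation at 37 C and 5% CO2 in quantitative HTS format. Detection followed 2 hr of FRET substrate loading at room temperature.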

[14] = qHTS assay to identify small molecule agonists of the endoplasmic reticulum stress response signaling pathway - cell viability counter screen (AID 1159517; calls by dose curve)
Outline: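 Cells, HeLa ESRE-bla; density, 1,500/well; dosing, 5 hr at 37 C, 5% CO2; readout, CellTiter-Glo luminescence after 30 min RT.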

[15] = qHTS assay to identify small molecule antagonists of the retinoid-related orphan receptor gamma (ROR-gamma) signaling pathway - cell viability counter screen (AID 1159520); further: nearly all actives have a fitted effect of over 50% in size
Outline: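 Cytotoxicity was read from cellular ATP (CellTiter-Glo luminescence) after 16 hr at 37 C with 1 uM doxycycline induction. The inducer was added 2 hr after compound transfer to Tet-on ROR gamma CHO cells.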

[16] = target: Nuclear receptor ROR-gamma (Homo sapiens) (UniProt P51449); test: qHTS assay to identify small molecule antagonists of the retinoid-related orphan receptor gamma (ROR-gamma) signaling pathway (AID 1159521; further: nearly all actives have a fitted effect of over 50% in size; further: potency means the concentration at half of the fitted maximal effect)
Outline: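 Test compounds were applied to Tet-on RORγ CHO cells 2 h ahead of doxycycline hyclate (1 uM final). Luciferase reporter activity was quantified by luminescence after 16 h at 37 C and 5% CO2.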

[17] = qHTS assay to identify small molecule agonists of the AP-1 signaling pathway (AID 1159526; calls by dose curve)
[18] = qHTS assay to identify small molecule agonists of the AP-1 signaling pathway - cell viability counter screen (AID 1159525; calls by dose curve; further: nearly all actives have a fitted effect of over 55% in size)
Outline: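 Luminescent ATP readout (Cell Titer Glo, 30 min RT), normalised to DMSO and tetra n-octyl ammonium bromide controls. Cells were ME-180 AP-1-bla in 0.5% dialyzed FBS Opti-MEM, with a 5 h, 37 °C compound exposure.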

[19] = target: Peroxisome proliferator-activated receptor delta (Homo sapiens) (UniProt Q03181); test: qHTS assay to identify small molecule agonists of the peroxisome proliferator-activated receptor delta (PPARd) signaling pathway (AID 743212; calls by dose curve)
Outline: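 HEK293H UAS-bla reporter cells, human PPARd system; compounds delivered in DMSO after 5 h plating, then at 37 C. Beta-lactamase FRET read, 2 h RT substrate step.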

[20] = qHTS assay to identify small molecule agonists of the farnesoid-X-receptor (FXR) signaling pathway - cell viability counter screen (AID 743218); further: nearly all actives have a fitted effect of over 45% in size
Outline: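 After 16 h at 37 C with test compounds, FXR-bla HEK 293T cells were given LiveBLAzer B/G substrate for 2 h at RT and then CellTiter-Glo; luminescence was taken after 30 min.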

Measured: Potency

O=C(O)CN(CC(=O)O)CC(=O)O
inactive: [1] | [2] | [3] | [4] | [5] | [6] | [7] | [8] | [9] | [10] | [11] | [12] | [13] | [14] | [15] | [16] | [17]

O=C1OC(c2ccc(O)cc2)(c2ccc(O)cc2)c2ccccc21
8.57 µM (active) and inactive: [16]
48.7 µM (active) and inactive: [9]
inactive: [1] | [2] | [6] | [7] | [8] | [10] | [11] | [12] | [13] | [14] | [15] | [18]

CC(=O)c1ccc(S(=O)(=O)NC(=O)NC2CCCCC2)cc1
inactive: [1] | [2] | [3] | [4] | [5] | [6] | [7] | [8] | [9] | [10] | [11] | [12] | [13] | [14] | [15] | [16] | [17]

NC(=O)OCC(COC(N)=O)c1ccccc1
inactive: [1] | [2] | [3] | [6] | [9] | [10] | [11] | [12] | [13] | [14] | [15] | [16] | [18] | [17]

CCOCCO
inactive: [1] | [2] | [4] | [5] | [6] | [7] | [8] | [9] | [10] | [11] | [12] | [13] | [14] | [15] | [16] | [18] | [17]

COc1ccc(C(=O)c2ccccc2)c(O)c1
inactive: [1] | [19] | [2] | [3] | [4] | [5] | [6] | [9] | [10] | [11] | [12] | [13] | [14] | [15] | [16] | [17]

CCCCCCCCCCCCCCCCCC(=O)OCC(O)CO (stereo unspecified)
inactive: [1] | [19] | [2] | [3] | [4] | [5] | [6] | [7] | [8] | [9] | [10] | [11] | [12] | [13] | [14] | [15] | [16] | [17]

C1CNCCN1
inactive: [1] | [2] | [6] | [7] | [8] | [9] | [10] | [11] | [12] | [13] | [14] | [15] | [16] | [18] | [17]

CCCCNC(=O)NS(=O)(=O)c1ccc(N)cc1
inactive: [1] | [2] | [3] | [6] | [7] | [8] | [9] | [10] | [11] | [12] | [13] | [14] | [15] | [16] | [18] | [17]

C=CC(=O)NC(C)(C)CS(=O)(=O)O
inactive: [1] | [19] | [2] | [3] | [20] | [6] | [7] | [8] | [9] | [10] | [11] | [12] | [13] | [14] | [15] | [16] | [17]

CO[C@H]1C=CO[C@@]2(C)Oc3c(C)c(O)c4c(O)c(c(/C=N/N5CCN(C)CC5)c(O)c4c3C2=O)NC(=O)/C(C)=C\C=C[C@H](C)[C@H](O)[C@@H](C)[C@@H](O)[C@@H](C)[C@H](OC(C)=O)[C@@H]1C
inactive: [1] | [19] | [2] | [20] | [6] | [7] | [8] | [9] | [10] | [11] | [12] | [13] | [14] | [15] | [16] | [17]

O=C(OCc1ccccc1)c1ccccc1
inactive: [1] | [2] | [3] | [4] | [20] | [5] | [6] | [7] | [8] | [9] | [10] | [11] | [12] | [13] | [14] | [15] | [16] | [17]

C[C@]12C[C@H](O)[C@H]3[C@@H](CCC4=CC(=O)CC[C@@]43C)[C@@H]1CC[C@@H]2C(=O)CO
inactive: [1] | [2] | [3] | [4] | [5] | [6] | [9] | [10] | [11] | [12] | [13] | [14] | [15] | [17]
48.6 µM (active) and inactive: [16]

CC(C)=CCC/C(C)=C/CO
inactive: [1] | [2] | [4] | [20] | [5] | [6] | [7] | [8] | [9] | [10] | [12] | [13] | [14] | [15] | [16] | [18] | [17]

CN(C)Cc1cc(CN(C)C)c(O)c(CN(C)C)c1
inactive: [1] | [2] | [4] | [5] | [6] | [9] | [10] | [11] | [12] | [13] | [14] | [15] | [16] | [17]

C[C@]12C=CC(=O)C=C1CC[C@@H]1[C@@H]2C(=O)C[C@@]2(C)[C@H]1CC[C@]2(O)C(=O)CO
inactive: [1] | [2] | [6] | [7] | [8] | [9] | [10] | [11] | [12] | [13] | [14] | [15] | [16] | [17]

COC(=O)c1ccc(O)cc1
inactive: [1] | [2] | [3] | [20] | [6] | [7] | [8] | [9] | [10] | [11] | [12] | [13] | [14] | [15] | [18] | [17]
